69 compounds from ChEMBL document CHEMBL4513216, “Probing the Open Global Health Chemical Diversity Library for Multistage-Active Starting Points for Next-Generation Antimalarials” (ACS Infect Dis, 2020) can be followed below.

Structures are written as SMILES. Hit rate of the full screen: of about 69,000 compounds, about 8,600 (12%) showed an effect of 50% or more. Many of the other results were omitted from the sample, so strong results are more common in it than they were.

In the test the test system is Plasmodium berghei. Nature of the test: Screen against P. berghei liver stage (PbLuc), transformed with Luciferase, at 10uM. The format is functional, HepG2. Conditions: tested at 10 uM.
With `COC(=O)CC1CSCCN1C(=O)CCc1c(C)nn(C)c1C` (centres undefined), the INHIBITION turned out to be 19.8%. On to `Cc1ccc(C(CNCc2cnn(C(C)C)c2)N2CCOCC2)s1` (centres undefined), for which the INHIBITION was found to be -48.2%.

For the compound `CCCn1nc(C)c(CN2CC3(CCOC3)CCC2=O)c1C` (centres undefined), the INHIBITION was determined as 64.5%. Take `C=Cc1cccc(CN2C[C@@H]3CC[C@H]2CN(Cc2c(C)noc2C)C3)c1`: the INHIBITION is -19.2%. For `CCNC(=O)NC(=O)CNC(C)(C)c1ccc2c(c1)OCO2` the value was -12.2%. For `CCOCC(=O)N1CCC(c2cc3ncccc3c(O)n2)CC1` the value was 0.301%. For `COc1ccc(C(=O)C2CCCN(Cc3ccc(C)o3)C2)c(OC)c1` (centres undefined) the value was 42.9%; for `O=C1COC2(CCN(C(=O)c3ccoc3)CC2)CN1Cc1ccccn1`, -33.9%. Turning to `Cc1nc(CN2CCN(c3ccc(Cl)cn3)CC2)no1`, the INHIBITION is -52.4%. With `CC(NCCCC#N)c1ccc(S(C)(=O)=O)c(F)c1` (centres undefined) the figure was 19.1%; with `CCC(C)[C@H](NC(=O)c1cc(Br)ccc1-n1cnnn1)C(=O)OC` (some centres undefined), 34.7%; with `Cc1ccccc1CN(C)C(=O)Cn1nc(-c2ccc(F)cc2)oc1=O`, 56.5%. For `CCNC(=O)NC(C)c1nc(-c2ccc(Br)cc2)no1` (centres undefined) the value was 33.5%; for `COc1ccc(C(=O)C2CCCN(Cc3cc(C)n[nH]3)C2)c(OC)c1` (centres undefined), 68.5%. For `Cc1cccc(C(C(=O)NCc2cc(C)[nH]n2)N(C)C)c1` (centres undefined) the value was 3.69%; for `CN1CCc2c(C#N)c(NCc3ccccc3)n3cnnc3c2C1`, 24.2%.

Turning to `CN1CCc2c(C#N)c(NCCc3ccccc3)n3cnnc3c2C1`, the INHIBITION came out at 60.7%. Turning to `CCN1CCN(S(=O)(=O)c2ncn(C)c2Cl)CC1`, the INHIBITION was -10.4%. With `O=C(c1cc(F)ccc1O)N1CCN(C2CCOCC2)CC1` the figure was 3.84%; with `Fc1ccc(-c2noc3c2CN(CC2CC2)CC3)cc1F`, 52.7%; with `CC(C)CC(C)(CNC(=O)c1cnccn1)NC(=O)c1cnccn1` (centres undefined), 25.4%.

For the compound `CN1CCc2ccc(NCc3cccs3)cc2C1=O`, the INHIBITION was -99.6%.

Regarding `CN(Cc1cccnc1)[C@@H]1CN(Cc2ccccn2)[C@@H]2CCCO[C@H]12`, the INHIBITION was 30.3%.

With `CNC(=O)c1[nH]nc2c1CN(c1cc(C3CCCNC3)nc(C)n1)CC2` (centres undefined), the INHIBITION worked out at 55.4%. With `Clc1cnccc1N1CCC(OC2CCOCC2)CC1` the figure was 48.5%; with `Cc1nnc2n1CCN(C(C(N)=O)c1ccc(F)cc1)C2` (centres undefined), 25.8%; with `c1ccc(OCc2noc(CN3CCC(N4CCSCC4)CC3)n2)cc1`, 79.5%. With `CCOC1Sc2nnc(C)n2N=C1c1ccc(Br)cc1` (centres undefined) the figure was 18.2%; with `Cc1ncc2c(c1C(=O)O)CCN(c1ncc(F)cn1)C2`, 7.24%. For the compound `COCCn1c(CN2CCCCO2)cnc1S(=O)(=O)CC1CCCCC1`, the INHIBITION is reported as -2.13%. With `Cc1cnn(CC(C)NCc2ccc(OCc3noc(C)n3)cc2)c1` (centres undefined) the figure was -79.3%. As to `CNC(=O)C1CCN(c2cc(C3CCNCC3)nc(C)n2)C1` (centres undefined), the INHIBITION was 26.4%. With `COc1cccc(C(=O)C2CCCN(c3cc(C#N)ccn3)C2)c1` (centres undefined) the figure was 59.4%; with `CN1CCc2c(C#N)c(NCCN3CCOCC3)n3cnnc3c2C1`, 35%. With `Cc1nc(CNC2CC(=O)N(CCc3cccc(Cl)c3)C2)c[nH]1` (centres undefined) the figure was 43.4%. For `O=C1NCCO[C@H]2CN(C(=O)Cc3ccco3)CC[C@@H]12` the value was -2.26%.

Turning to `Nc1cc(N2CCCC(CO)(Cc3ccccc3F)C2)nc(N)n1` (centres undefined), the INHIBITION turned out to be 75.1%. For `COc1cccc(C(O)C(=O)N(C)CCc2ccccn2)c1` (centres undefined) the value was 47.7%; for `O=C(c1ccc(CN2CCCCC2)cc1)N1Cc2cnn(CCO)c2C1`, 30.3%. For `CN(C)C(=O)c1n[nH]c2c1CN(CC1CCC1)C2` the value was 30.5%.

For `CCCc1nc(N2CC[C@@H](c3ccc4c(c3)OCO4)[C@H](O)C2)no1`, the INHIBITION is reported as 19.4%. `COC[C@@H]1CCCN1C(=O)CCc1c(C)nn(C)c1C`: the INHIBITION was 8.7%.

As for `CCN1CCN(S(=O)(=O)c2cc(C)c(Cl)cc2C)CC1`, the INHIBITION is given as 49.7%. With `O=C(O)c1cnc(N2CCC(O)CC2)nc1COc1cccc(F)c1` the figure was 6.67%; with `COCCc1ncc(CN2CCCC(C(=O)c3ccccc3)C2)cn1` (centres undefined), 36.8%; with `Cc1cnc(N2CCCC3(CCOCC3)C2)nc1`, -22.1%. For `Cn1cnc2c1C(COCC1CC1)CN(c1ncccn1)C2` (centres undefined) the value was -32%; for `CC(C)N1CCC2(CCNCC2)C1=O`, -25.8%. Consider `COCCn1cncc1CN1CCC(C(C)=O)(c2ccccc2)CC1`, for which the INHIBITION is listed as 50.7%. For `COc1ccc(CN(Cc2cc(C)no2)C2CC2)cc1` the value was 92.2%; for `COc1ccc(Cl)cc1-n1c(COC(C)C)n[nH]c1=O`, 26.4%; for `CC(C)n1ccc2ccc(C(=O)NC3CN4CCC3CC4)cc21` (centres undefined), 58.2%. With `CCNC(=O)N1CCC(n2ccc(C(F)(F)F)n2)CC1` the figure was 40.6%; with `COC(=O)c1sccc1S(=O)(=O)N1CCC(Oc2cccnn2)CC1`, 21.6%. For the compound `Cc1ccc(NCCNC(=O)C2Cc3cc(C)c(C)cc3O2)nn1` (centres undefined), the INHIBITION is 55%.

In the case of `COc1ncc(Cl)c(NCc2ccc(C(=O)N(C)C)cc2)n1`, the INHIBITION amounted to 58.9%. As for `Cc1cccc(CNC2CC(=O)N(CCc3cccc(Cl)c3)C2)n1` (centres undefined), the INHIBITION is reported as -13%.

For the compound `COCC1CN(c2ccc(Cl)cc2C#N)CCO1` (centres undefined), the INHIBITION is listed as 53.4%. In the case of `COC(C)c1cccc(NCc2ccsc2)c1` (centres undefined), the INHIBITION worked out at 32.8%. As for `Cc1cc(C(=O)NCC(F)(F)F)c2c(C3CCCN3)noc2n1` (centres undefined), the INHIBITION stood at 30.8%. For `Fc1ccc(CN2CCC(F)(F)C3(CCN(c4cnccn4)C3)C2)cc1` (centres undefined) the value was 1.61%. For `NC(=O)C1CCN(C(=O)NC2CCc3cc(F)ccc32)CC1` (centres undefined) the value was 17%. On to `CCOC(=O)[C@]12CCCN(Cc3nccs3)C[C@H]1CN(CC(C)C)C2`, for which the INHIBITION worked out at -13%. For `CC(=O)N[C@@H]1CN(C(=O)c2cccc(C)c2)C[C@H]1O` the value was 0.19%. Take `CC(O)CN(C)C(=O)CCNC(=O)OC(C)(C)C` (centres undefined): the INHIBITION is 44.9%. With `COc1ccc(C(=O)C2CCCN(Cc3ccon3)C2)c(OC)c1` (centres undefined) the figure was 47.7%. For the compound `CCc1ccc(CN2CC[C@@H]3CN(S(C)(=O)=O)CCO[C@@H]3C2)o1`, the INHIBITION came to 42.6%. As to `O=C1CCC(C(=O)Nc2cnn(-c3ccccc3Cl)c2)N1` (centres undefined), the INHIBITION was 19.7%. With `COc1ccccc1C1(CNCc2ccc([S+](C)[O-])cc2)CC1` (centres undefined) the figure was 1.41%.
